Test in all cases: NCI-60 one-dose screen, 48 h (100 = growth as untreated, 0 = no growth, -100 = all killed)
Common to all, as to conditions: 10 µM unless noted

The test system of test [1] is SR leukemia.
Test [2] concerns RPMI-8226 leukemia.
Test [3] relates to OVCAR-8 ovarian.
The subject of test [4] is OVCAR-5 ovarian.
The test system of test [5] is OVCAR-4 ovarian.
Test [6] deals with SK-OV-3 ovarian.
In test [7] the test system is IGROV1 ovarian.
For test [8], the system named is OVCAR-3 ovarian.
Test [9] concerns HS 578T breast.
In test [10] the test system is NCI/ADR-RES ovarian.

This is part of a sample that, as a whole, favours compounds with a hit. Of some 83,000 tested, about 20% had one in any assay.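 In brief: 96-well plates, 48 h treatment, single concentration, percent growth endpoint.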 Unmarked numbers belong to inactive results. Activity calls are given as the source filed them. How the source made its calls: active means growth percent below 10; inactive means the rest.

Consider `COc1cc(-n2cc(-c3cc(O)c(C/C=C(\C)CCC=C(C)C)c(O)c3)nn2)cc2c1O[C@]1(C)CC[C@@H](O)C(C)(C)[C@H]1C2`, for which the growth in [1] was 4.49% (active); in [2], -17.8% (active); in test [3] it was 16.4%; in test [4] it was 29.6%; in test [5] it was 37.9%; in [6], 34.8%. The growth was 23.8% in [7], -19.6% (active) in [8], 19.6% in test [9] and 17.3% in test [10].
With `O=C(CCCCCCN1CC(=O)N2[C@H](c3cc(Br)cs3)c3[nH]c4ccccc4c3C[C@H]2C1=O)NO`, the growth in test [1] was 17.2%; in [2], 11.8%; in test [3], 28%; in test [4], 38%; in [5], 63%; in [6], 61.9%. For the same molecule, the growth was 40.7% in test [7], 38.4% in [8], 44.8% in test [9] and 78.9% in [10].
As for `COc1ccc(-c2nc(SCC(C)C)nc(N/N=C\c3ccc(F)cc3)c2C#N)cc1`, the growth in test [1] was 46.7%; in test [2] it was 98.2%; in test [3], 96.3%; in test [4], 95.6%; in test [5], 8.96% (active); in test [6] it was 112%. The growth in test [7] was 80.5%; in [8], 70.5%; in [9] it was 62.4%; in test [10], 84.2%.
As for `O=C1c2c(c3c4ccc(Br)cc4oc3c3[nH]c4ccccc4c23)C(=O)N1O`, the growth in [1] is 8.52% (active); in test [2] it was 3.91% (active); in test [3], 47.6%; in test [4], 95.9%; in [5], 66%; in [6], 79.1%. Also, the growth in test [7] was 25.3%; in [8], 21.3%; in [9], 18%; in [10] it was 56.2%.
Turning to `COc1cnc2c(c1)C(=O)c1c-2n(CCCNCCO)c(=O)c2ccncc12`, the growth in test [1] was -4.25% (active); in [2] it was -4.03% (active); in test [3], -6.28% (active); in [4], -0.667% (active); in test [5], -4.81% (active); in test [6], 6.1% (active). The growth was 15.6% in [7], 8.44% (active) in test [8], 23.5% in test [9] and 58.8% in test [10].
For the molecule `Fc1ccc2[nH]cc(-c3nonc3-c3c[nH]c4ccc(Br)cc34)c2c1`, the growth in test [1] is 15.2%; in test [2] it was 29.9%; in test [3] it was 27%; in test [4], 36.8%; in test [5], 36%; in [6] it was 44.3%. In addition, the growth was 41.6% in test [7], 34.3% in test [8], 39.5% in test [9] and 23% in test [10].
Turning to `CC(C)=CCC[C@](C)(O)[C@H]1CC[C@]2(C)[C@@H]1CC[C@@H]1[C@@]3(C)Cc4nccnc4C(C)(C)[C@@H]3CC[C@]12C`, the growth in test [1] was 43.7%; in test [2], 43.2%; in test [3], 101%; in [4], 89.9%; in test [5] it was 90.1%; in test [6], 84.1%. Moreover, the growth is 104% in test [7], 90.3% in [8], 97.6% in test [9] and 83.6% in test [10].
`CCCCC[C@@H]1Cc2cc(O)c(C(=O)O)c3c2[C@H](C[C@]2(OC[C@@H](CC(=O)[C@@](C)(CC)C(=O)OC)[C@@H]2C)O3)O1`: the growth was 105% in test [1]; 108% in test [2]; 99.4% in test [3]; 111% in test [4]; 104% in test [5]; 104% in test [6]. The growth in [7] is 103%; in test [8], 111%; in test [9], 99.8%; in test [10], 113%.
As for `COc1cc(OC)c2sc(-c3ccc(-n4cncc4-c4ccc(OC)c(OC)c4)cc3)nc2c1`, the growth is 50.7% in test [1]; 33.3% in [2]; 71% in test [3]; 79.5% in [4]; 52.9% in test [5]; 84.8% in [6]. The growth in [7] was 67.2%; in test [8] it was 43.7%; in [9], 75.5%; in test [10] it was 56.4%.
As for `NC(=O)CCC(C(=O)O)N1C(=O)c2ccc(O)cc2C1=O` (stereo not given), the growth is 139% in test [1]; 82.1% in test [2]; 106% in test [3]; 131% in test [4]; 123% in test [5]; -100% (active) in [6]. The growth was 105% in test [7], 97.6% in [8], 107% in test [9] and 132% in test [10].
With `CC1=NN(c2nc(SCC(=O)Nc3nc4ccc(C)cc4s3)nc(-c3ccccc3)c2C#N)C(=O)C1`, the growth is 87.2% in [1]; 110% in test [2]; 102% in test [3]; 92.6% in test [4]; 101% in test [5]; 106% in test [6]. The growth in [7] was 83.5%; in [8], 108%; in test [9], 90.5%; in test [10] it was 100%.
For `O=C1CNC(c2ccccc2)C(c2ccccc2)N1` (stereo not given), the growth was 106% in [1]; 75.2% in test [2]; 98% in test [3]; 86.5% in test [4]; 89% in test [5]; 107% in [6]. Further, the growth in test [7] was 93%; in test [8], 107%; in test [9], 86.1%; in test [10], 81%.
For `O=C(Nn1c2c(sc1=NCc1ccccc1)C(=O)c1ccccc1C2=O)c1cc2ccc1CCc1ccc(cc1)CC2`, the growth in test [1] is 48.3%; in test [2], 59%; in test [3], 46.3%; in [4], 118%; in test [5] it was 47.7%; in test [6], 72.9%. Also, the growth in test [7] was 53%; in test [8] it was 51.1%; in test [9] it was 72.2%; in test [10] it was 64.3%.
As for `C=C(C)[C@@H]1CC[C@]2(C(=O)O)CC[C@]3(C)[C@H](CC[C@@H]4[C@@]5(C)C[C@@H](Cc6cn(CCO[C@@H]7O[C@H](COC(C)=O)[C@H](OC(C)=O)[C@H](OC(C)=O)[C@H]7OC(C)=O)nn6)[C@H](O)C(C)(C)[C@@H]5CC[C@]43C)[C@@H]12`, the growth in [1] was 48.2%; in test [2] it was 38.3%; in test [3] it was 77.8%; in [4], 97.3%; in test [5], 72.8%; in [6] it was 80.8%. For the same molecule, the growth in test [7] was 59.3%; in test [8], 67%; in test [9] it was 51.9%; in test [10] it was 91.8%.
Take `c1cc2[nH]ncc2cc1-c1nc2ccc3[nH]ncc3c2c2c1CCCC2`: the growth in test [1] is -13.7% (active); in test [2], 19.8%; in test [3], 17.4%; in [4], 32.5%; in [5], 39.9%; in test [6], -25.1% (active). Besides, the growth is 8.59% (active) in [7], 28% in test [8], 6.02% (active) in test [9] and 26.6% in [10].
`COC(=O)CCC(=O)C(=O)OC`: the growth in test [1] was -26.4% [10 mM] (active); in test [2] it was -8.65% [10 mM] (active); in test [3] it was 31.8% [10 mM]; in test [4] it was 23.6% [10 mM]; in [5] it was 47.8% [10 mM]; in test [6], 3.77% [10 mM] (active). The growth in test [7] is 9.89% [10 mM] (active); in [8] it was 5.88% [10 mM] (active); in test [9], 25.2% [10 mM]; in [10] it was 33.1% [10 mM].
As for `CC1(C)CC[C@]2(C(=O)O)CC[C@]3(C)C(=CC[C@@H]4[C@@]5(C)C/C(=C/O)C(=O)C(C)(C)[C@@H]5CC[C@]43C)[C@@H]2C1`, the growth in [1] was 36.3%; in [2] it was 13.2%; in test [3], 29.3%; in test [4], 81.4%; in test [5] it was 63%; in [6] it was 89.8%. The growth in [7] was 31.4%; in test [8] it was 21%; in test [9] it was 74.1%; in [10], 38.8%.
Take `Cc1nc2c(=O)[nH]c(SCC(=O)Nc3cccc(F)c3)nc2[nH]c1=O`: the growth in test [1] is 132%; in test [2], 110%; in test [3] it was 103%; in test [4] it was 103%; in test [5] it was 101%; in test [6], 115%. The growth in [7] is 108%; in [8], 111%; in test [9] it was 101%; in test [10], 107%.
Consider `CN1CCN(Cc2ccc3c(NNC(=O)c4ccccc4)nc4cc(F)ccc4n23)CC1`, for which the growth in test [1] is 7.6% (active); in test [2], 26.4%; in test [3], 17.6%; in test [4], 59.2%; in test [5], 24.1%; in [6], 37.1%. The growth in test [7] is 21.7%; in test [8], 38.9%; in test [9], 70.6%; in [10], 8.77% (active).
For the molecule `O=C1N(Cc2ccccc2Cl)c2ccccc2C12NN=C(c1cccc(Cl)c1)S2` (stereo not given), the growth in [1] was -1.58% (active); in [2], 30.5%; in test [3], -23.5% (active); in test [4] it was 9.45% (active); in [5], -13.9% (active); in test [6], -5.89% (active). Also, the growth in [7] is 20.2%; in [8], 4.87% (active); in test [9], 3.21% (active); in test [10], -17% (active).
As to `O=C(O)c1ccc(-n2cc(/C=N/Nc3ccc(F)cc3)c(-c3cc4ccccc4oc3=O)n2)cc1`, the growth was 51.9% in [1]; 90.4% in [2]; 84.5% in test [3]; 82.4% in [4]; 91.1% in test [5]; 94.1% in test [6]. The growth in test [7] was 74%; in test [8], 82.4%; in [9], 95.3%; in test [10] it was 77.9%.
On to `N#CC1=C(N)Oc2c(sc3c(F)cccc23)C1c1ccc(F)cc1` (stereo not given), for which the growth in test [1] was 30.6%; in [2], 18.1%; in test [3], 21.4%; in [4], 61.5%; in test [5], 60.8%; in test [6], 31.8%. Besides, the growth in [7] is 33.9%; in test [8] it was 10.9%; in test [9] it was 24.6%; in test [10], 4.36% (active).
For the molecule `CN(CCOc1ccc(C#N)cc1)CCOc1ccc(C#N)cc1`, the growth is 49.6% in test [1]; 7.02% (active) in test [2]; 93.5% in [3]; 79% in [4]; 75% in test [5]; 46.8% in test [6]. Besides, the growth is 61.1% in test [7], 97.6% in [8], 49.2% in [9] and 67.1% in test [10].
As to `COCCNC(=O)c1ccc(-c2nc3ccc4[nH]ncc4c3c3c2CCCC3)cc1`, the growth is 5.46% (active) in test [1]; 29.6% in [2]; 46% in test [3]; 67.8% in test [4]; 61.9% in test [5]; 6.55% (active) in test [6]. The growth in test [7] was 15.8%; in test [8], 56%; in test [9], -6.17% (active); in [10], 63.9%.
On to `O=C1Nc2ccccc2/C1=C\c1nc(-c2ccccc2F)n2ccccc12`, for which the growth in test [1] is 49.6%; in test [2], 44.6%; in test [3], 5.14% (active); in test [4] it was 47.8%; in test [5], -34.4% (active); in test [6], -0.955% (active). Also, the growth was 2.99% (active) in test [7], 6.22% (active) in [8], 12% in test [9] and 9.77% (active) in test [10].
Regarding `C#Cc1cccc(Nc2ncnc3ccc(-c4cncc(NS(C)(=O)=O)c4)cc23)c1`, the growth in test [1] is 7.86% (active); in test [2] it was 26.3%; in [3], 37.1%; in test [4], 21.9%; in test [5], 52.1%; in test [6], 0.85% (active). Also, the growth was -12.4% (active) in test [7], 7.33% (active) in test [8], 6.13% (active) in test [9] and 78.3% in test [10].
In the case of `N#Cc1cccc(-c2c(-c3ccc4ccccc4c3)oc3ccccc3c2=O)c1`, the growth in test [1] was 9.67% (active); in test [2], 46.2%; in test [3] it was 62.4%; in test [4], 53.3%; in test [5] it was 68.1%; in test [6], 51%. Also, the growth was 36.5% in [7], 40.2% in [8], 69% in [9] and 27.2% in test [10].

The values above are taken from PubChem BioAssay (NCI).
